This note sets out measurements from PubChem BioAssay (NCATS).

Results filed as inconclusive are left out. Unmarked numbers belong to inactive results. Activity calls are given as the source filed them. Calls come from the whole dose curve; as a rule, active = well fitted activation curve with a large enough effect; inconclusive = small, poorly fitted or top-dose-only effect; inactive = flat fitted curve, though single readings scatter.
Potency is the fitted concentration of half-maximal effect.

Chain of D(1A) dopamine receptor (Homo sapiens) (P21728 whole entry, looked up): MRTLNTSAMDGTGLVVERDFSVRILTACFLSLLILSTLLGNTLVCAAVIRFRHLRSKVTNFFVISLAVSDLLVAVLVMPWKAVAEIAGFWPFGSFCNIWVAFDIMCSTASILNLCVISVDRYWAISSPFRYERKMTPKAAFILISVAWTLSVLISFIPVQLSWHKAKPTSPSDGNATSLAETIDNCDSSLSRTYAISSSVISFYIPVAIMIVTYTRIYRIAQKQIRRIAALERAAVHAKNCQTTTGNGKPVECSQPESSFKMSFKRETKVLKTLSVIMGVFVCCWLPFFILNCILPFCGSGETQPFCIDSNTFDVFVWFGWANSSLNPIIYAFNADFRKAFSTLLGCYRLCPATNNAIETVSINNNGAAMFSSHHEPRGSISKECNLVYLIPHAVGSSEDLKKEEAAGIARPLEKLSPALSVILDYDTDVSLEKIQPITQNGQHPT

The assay concerns the target D(1A) dopamine receptor (Homo sapiens) (UniProt P21728). Description: HTS Assay for Allosteric Agonists of the Human D1 Dopamine Receptor: Primary Screen for Agonists (AID 488981). For activation: 0% is about no effect. Particulars: Inducible HEK293 T-REx D1 cells, calcium-flux fluorescence, 180 s kinetic; series mostly up to 41.8 µM; activation: at the top concentration. From the text: Dopamine receptors (DARs) are involved in the etiology and/or therapy of a number of neuropsychiatric and endocrine disorders. For instance, all receptor-based antiparkinsonian drugs work via stimulating the […] DAR subtype whereas all FDA-approved antipsychotic agents are antagonists of this receptor. […] There are three different types of allosteric modulators that we are seeking, two of which will stimulate or augment receptor signaling, allosteric agonists and potentiators, while the third, allosteric antagonists, will attenuate receptor signaling. The present primary screening assay measures compound agonism by tracking calcium flux in a […], inducible Hek293 Trex D1 cell line.
Freshly passaged cells are plated in 1536 well black, clear bottom plates at a density of 4000 cells/well in 3 ul of complete media containing 1x tetracycline inducer. After an overnight incubation at 30 C in 5% CO2, cells are loaded with 2 ul of the no wash Calcium Assay Kit (ABD Bioquest) and incubated at room temperature for 30 to 90 minutes. A 10 cycle (1 second/cycle) baseline measurement is taken and then the FDSS online 1536 pintool delivers 23 nl of compound library (as well as dopamine controls) to the plate. The plate is measured for kinetically at 1 cycle/sec for 180 seconds and is considered to be the agonist portion of the assay (eg, compounds which activate a positive calcium response during this portion are flagged as potential agonists). Following the 180 second read, 1 ul of an EC20 of dopamine is delivered by an onboard pipette head. Measurements are taken kinetically for an additional 180 seconds.
Consider `Nc1cc(=O)[nH]c(N)n1`, for which the “activation” value was 2.22%.

As for `NC(=O)c1ncn([C@@H]2O[C@H](CO)[C@@H](O)[C@H]2O)n1`, the “activation” value is -0.159%.

Turning to `CC(C)C(=O)c1c(C(C)C)nn2ccccc12`, the “activation” value was -1.22%.

As for `CN(C)CCCN1c2ccccc2CCc2ccccc21`, the “activation” value is 25.9%.

As for `CNCCCC1c2ccccc2C=Cc2ccccc21`, the “activation” value was 29.7%.

Turning to `CC1=C(/C=C/C(C)=C/C=C/C(C)=C/C(=O)O)C(C)(C)CCC1`, the “activation” value is 18.2%.

For the compound `CC(C(O)c1ccc(O)cc1)N1CCC(Cc2ccccc2)CC1` (stereo not given), the Potency is 11.2 µM (active).

In the case of `CCN(CC)CCCC(C)Nc1c2ccc(Cl)cc2nc2ccc(OC)cc12` (stereo not given), the Potency is 11.2 µM (active).

Regarding `CC(CN1c2ccccc2Sc2ccccc21)N(C)C` (stereo not given), the “activation” value was 14.3%.

Consider `CC[C@H]1CN2CCc3cc(OC)c(OC)cc3[C@@H]2C[C@@H]1C[C@H]1NCCc2cc(OC)c(OC)cc21`, for which the “activation” value was -0.529%.

As to `CN(C)CCC=C1c2ccccc2CCc2ccccc21`, the “activation” value is 16.9%.

As for `CC(C)(C(=O)O)c1ccc(C(O)CCCN2CCC(C(O)(c3ccccc3)c3ccccc3)CC2)cc1` (stereo not given), the “activation” value was -0.793%.

For the compound `CCCCCCCCCCCCCCCC(=O)NCCO`, the “activation” value was -1.59%.

For the compound `CCN(CC)C(C)CN1c2ccccc2Sc2ccccc21` (stereo not given), the “activation” value was 1.16%.

As for `CC(CN(C)C)CN1c2ccccc2CCc2ccccc21` (stereo not given), the “activation” value is 18.1%.

As for `C[C@]12CC[C@@H]3c4ccc(O)cc4CC[C@H]3[C@@H]1CCC2=O`, the “activation” value is 1.53%.

Regarding `CC1=C(CC(=O)O)c2cc(F)ccc2/C1=C\c1ccc(S(C)(=O)=O)cc1`, the “activation” value was -1.64%.

As to `CC(=O)OCC(=O)[C@@]1(O)CC[C@H]2[C@@H]3CCC4=CC(=O)CC[C@]4(C)[C@H]3C(=O)C[C@@]21C`, the “activation” value was 2.06%.

Regarding `C[C@]12C[C@H](O)[C@H]3[C@@H](CCC4=CC(=O)CC[C@@]43C)[C@@H]1CC[C@@H]2C(=O)CO`, the “activation” value is 2.17%.

Consider `COCCOC(=O)C1=C(C)NC(C)=C(C(=O)OC/C=C/c2ccccc2)C1c1cccc([N+](=O)[O-])c1` (stereo not given), for which the “activation” value was 0.582%.

`NC1CCN(c2cccc(Cl)n2)CC1`: the “activation” value was 8.36%.

In the case of `CCCn1cnc2c1c(=O)n(CCCCC(C)=O)c(=O)n2C`, the “activation” value is -0.582%.

For the compound `C=Cc1c(C)c2cc3[nH]c(cc4nc(cc5nc(cc1[nH]2)C(C)=C5CCC(=O)O)C(CCC(=O)O)=C4C)c(C)c3C=C`, the “activation” value is 1.75%.

`COc1ccc(Cl)cc1C(=O)NCCc1ccc(S(=O)(=O)NC(=O)NC2CCCCC2)cc1`: the “activation” value was 7.35%.

On to `CN(C)CC[C@@H](c1ccc(Cl)cc1)c1ccccn1`, for which the “activation” value was 5.98%.

For the compound `CCN(CC)CCNC(=O)c1cc(Cl)c(N)cc1OC`, the “activation” value is -1.16%.

With `N=c1c[n+](N2CCOCC2)[n-]o1`, the “activation” value was -0.106%.

As to `CNC(=O)Oc1ccc2c(c1)[C@]1(C)CCN(C)[C@@H]1N2C`, the “activation” value was 1.16%.

Regarding `NC(N)=NCCC[C@H](N)C(=O)O`, the “activation” value is -1.06%.

Regarding `Cc1cc(N)c2ccccc2[n+]1CCCCCCCCCC[n+]1c(C)cc(N)c2ccccc21`, the “activation” value was -0.529%.

As for `CC1=C(CC(=O)O)c2cc(F)ccc2/C1=C\c1ccc(S(C)=O)cc1` (stereo not given), the “activation” value is -1.22%.

`CN(C)CCOC(C)(c1ccccc1)c1ccccn1` (stereo not given): the “activation” value is 1.9%.

`CSc1ccc2c(c1)C(N1CCN(C)CC1)Cc1ccccc1S2` (stereo not given): the “activation” value is 19.2%.

Turning to `C#CCN(C)Cc1ccccc1`, the “activation” value was -0.264%.

Regarding `C[C@](N)(Cc1ccc(O)cc1)C(=O)O`, the “activation” value was -0.793%.

With `Nc1ncnc2c1ncn2[C@@H]1O[C@H](CO)[C@@H](O)[C@H]1O`, the “activation” value was 0.0529%.

Take `COC(=O)C1=C(C)NC(C)=C(C(=O)OC)C1c1ccccc1[N+](=O)[O-]`: the “activation” value was 4.23%.

Regarding `CC(C)(C)c1onc(OCP(=O)(O)O)c1CC(N)C(=O)O` (stereo not given), the Potency result was “inactive”.

`CC(C)NC[C@H](O)c1ccc(O)c(O)c1`: the Potency result was “inactive”.

Turning to `CSc1ccc2c(c1)N(CCC1CCCCN1C)c1ccccc1S2` (stereo not given), the “activation” value is 18.9%.
